About 1,400 (4.5%) of roughly 31,000 sequences were called active. This excerpt belongs to a sample that is enriched for actives. A number with no mark means an inactive call.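 Rule for the calls: active = median seed-adjusted z-score above 1 or below -1; inactive = the rest.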

This test is described as follows: Novel Modifiers of Survival Motor Neuron (SMN) Protein: Gene Identification via Genome-wide siRNA Screen.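 Note: luminescence tracks full-length SMN protein made from the SMN2 reporter.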 The following applies: HEK293T SMN2-luciferase reporter, siRNA knockdown, 72 h; actives lie on both sides. An outline of the steps:
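HEK293T cells stably expressing an SMN2 splicing/cDNA-luciferase reporter were reverse-transfected with a druggable-genome siRNA library and read by luminescence at 72 hours; hits defined by MAD score above 1.0 or below -1.0.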
Consider CCACCAAUCACGAACCUAATT against IL3RA, for which the median seed-adjusted z-score is -0.951.

Turning to CCACGUUUUGAUCAACAAUTT against RDH11, the median seed-adjusted z-score is -0.241.

Turning to GCGGUAAACUCGACACGUUTT against MARK3, the median seed-adjusted z-score is 0.271. With UGCUGAGGGUGUUCCCAGATT against GABRR2 the figure was 0; with GGACUCUACCUGACAGAAATT against CAPN13, 0.208. Take GUAUACCGAUUGAUAACCATT against BTAF1: the median seed-adjusted z-score was -1.19 (active). Regarding CGGAGUUUGUUGAUAUCGATT against LGI2, the median seed-adjusted z-score is 0. Turning to GGAGAACCAUAGAAAACCATT against RIPK3, the median seed-adjusted z-score is 0.123. As to GCUCGGACUUCAACAACUATT against PPAP2C, the median seed-adjusted z-score was -1.12 (active). As for CGAUAUCUGACGCAGCUAATT against RPS6KA2, the median seed-adjusted z-score was 0.139.

For the sequence GAGUUAGGGAAAAAGCGUATT against ANK3, the median seed-adjusted z-score was 0.0252.

For CCUCAGAUCUACCCACAGATT against CSF2RB, the median seed-adjusted z-score is -0.454.

For the sequence GCCUCUCAGAGAACUACGATT against LRRC33, the median seed-adjusted z-score was -0.194.

Consider CGAGAAUGACUAUCUUCAATT against STK32C, for which the median seed-adjusted z-score is -0.311. The value for AGCUCAACCAUAACGUGAATT against DIRAS2 was -1.25 (active). With GUACCAAUACUGAUAAGAATT against SLC9A11 the figure was -0.12; with GGAAAACGGCAUUGCAGAATT against SLC23A2, -0.0585. As to CCAUUUUAGCUCUAGAAGATT against GSTA4, the median seed-adjusted z-score is -0.848. As for CGAAAAGUCUCACAGUGGATT against ZNF563, the median seed-adjusted z-score was 0.00283. With GGAUCUGCAUAGUGACCAATT against PSMB1 the figure was -0.35. GGGUCAUCCGAGAUUCUCATT against DLG5: the median seed-adjusted z-score is 0.467. For GCAACUUCUUAAGACUAAATT against DBR1, the median seed-adjusted z-score is 0.438.

Take AGACAAUCGUCAUGCAAUUTT against CDC37: the median seed-adjusted z-score is 0. The value for GAGCAACAGUCACCAGAUATT against MAT2A was -1.9 (active); that for AGCUCACACUAUGCAUUGATT against KRTAP2-2 was -0.212; that for GCCCUACAUGGUAAAUUCATT against GTDC1 was 0.2. For the sequence GAAUCGUUGUCAGAGCCUUTT against LMNB1, the median seed-adjusted z-score was 0.0619. The value for CGGAUAUUCCUGAACGCAATT against MARK3 was 0.271; that for GCAGACUCUCGACAUCCGATT against MAFK was 1.73 (active). As to GACUUGGAGUUUCAGGCAATT against XPC, the median seed-adjusted z-score is -0.564. As for CUGUUUGACUUCAUCGAGATT against COPG, the median seed-adjusted z-score was 0.175.

For the sequence CAAUGAUCAUGGACCGUUUTT against CPEB3, the median seed-adjusted z-score is 0.086. Regarding GCCUGACUUCGACUGCUCATT against GFER, the median seed-adjusted z-score was 0.402.

Regarding GGAUCUGGUUCAACUUGGATT against FUT3, the median seed-adjusted z-score was 0.11. CCAUCUCCCUUGUGCUGCATT against NINJ1: the median seed-adjusted z-score was -0.061. For the sequence AAAGCAAGCUGUUACAAAATT against ACAT2, the median seed-adjusted z-score was 1.25 (active). The value for GGGUCGACCUAUUUCCGAATT against DYSF was -0.23. The value for GGUUCACGGCUAAAGCAAUTT against DGCR8 was -0.266.

As for GGAAUUUUUCGGGUGGUUATT against ELF5, the median seed-adjusted z-score was -0.45. Regarding CGCUAUGAUCUGUACCACATT against TMEM147, the median seed-adjusted z-score is 0.233.

For GCCAGAAUCCUUUAGCAGUTT against CRTC1, the median seed-adjusted z-score was 0.00363. For GAUUAACCAAGGUUGAGAATT against CNGA1, the median seed-adjusted z-score is -1.08 (active). The value for CAGAGAAACGAGUCUUUAATT against ST6GALNAC5 was -0.0321; that for AGAUAACAGCAUGGAUUUATT against MMD was 0.193; that for CCGUCGAAUUUGAAGGUGATT against SULF1 was -0.128. The value for GACCUGAUGUGGAAGCAGATT against QDPR was -0.734; that for GAAUGAGUUUUGUCAUGGATT against SUV39H2 was -0.279; that for GAGUUUUUCGAGCUCAUGATT against PGS1 was 1.36 (active). With GUACUUACCUUGUGAGGCATT against VAV3, the median seed-adjusted z-score is 0.

Turning to GAGCGUGACUGGGUUCUAATT against DDX5, the median seed-adjusted z-score was 0.891. With GCAUUUGAGCAUGAAAAUATT against VPS29 the figure was -0.408; with GCACGCGGCUAUACAAUCATT against SLC25A34, -0.256; with ACAACAUGAAGGUCCUCUATT against THY1, -1.1 (active). Take CGACGGCACCUGCAAUUUUTT against IMPA2: the median seed-adjusted z-score was 0.0513. The value for GUAUGCGACUGGGAUCUUATT against HP was 0; that for CUGGAUGAGGUGUACCUUATT against XPNPEP1 was -1.5 (active); that for GUAUCUGACUGACAUCCUUTT against PLCH2 was 0.593. The value for CUACUUUCGAGACUACUUUTT against DGAT2 was 0.195. As to GAACCUAUCUGAUCGGCAATT against RFX3, the median seed-adjusted z-score is 0.17. As to CAUCAAGCCUCAUCUAAUATT against CHD1, the median seed-adjusted z-score was -1.03 (active). As for GGCUGUUUGUGAUGGAUAATT against GALNT2, the median seed-adjusted z-score is 0.0798. With GGAUUUCGAUUGCAUCAUUTT against LGI1 the figure was -0.19. AAUUCGAUAUGUUCAGCAATT against GPX4: the median seed-adjusted z-score is -1.18 (active).

As for CCACUGCAACUGUAAUUCUTT against PROCA1, the median seed-adjusted z-score is -0.502. In the case of CCUACAAUGUGGUGCAUAUTT against DYRK4, the median seed-adjusted z-score is -0.824.

With GAAGGUGGAUUGCAACAAATT against GPX6, the median seed-adjusted z-score is 0.35. With CUGCAGAUCUUGUGACAGATT against IMPA2 the figure was 0.0513; with GGGAGUCUUUCUUCGGGAATT against ABCG1, -0.609. On to GCAUAUGACUUGUAUUCCUTT against TFB2M, for which the median seed-adjusted z-score is 0.206. With CAUACACUCUACUCCUGCUTT against CDH26 the figure was 0. As for GGGCCUACUUUACAUCACATT against TXNDC14, the median seed-adjusted z-score was -2.39 (active). With GGAAGUUCAUUACCAGAAUTT against PLCZ1 the figure was 0; with GCUCCAAAUGGAGAGUGUATT against PRKCDBP, 0.244; with GGACUUUGAUUGCUAGCAATT against CTRC, -0.104. With GCUCAUUGGUACAAUGUCATT against POLE the figure was -1.55 (active); with GCACGUAAGCUGAACACUATT against PRC1, -0.0195; with CCAUAGUCUUCAUCUACGATT against GPR153, -1.08 (active). The value for GCCUUUCAUCAGAUCUUCUTT against DBX1 was 0.0137; that for CAGGUUUUCUACAACAACATT against ABCA2 was -1.18 (active); that for CGCUAUACCUACCAGCAAATT against DNAJB12 was 0. In the case of GGAUUAUCUCCUCAUUACATT against MCF2L2, the median seed-adjusted z-score is -0.465. Consider GCUUCUCUUUGAAUACCCATT against KCNA2, for which the median seed-adjusted z-score was -1.03 (active). In the case of AGCUCGUACUGUUCCAAUATT against MMP19, the median seed-adjusted z-score was 0.43. For CCACCCGGACGAUAUCUUUTT against PPARA, the median seed-adjusted z-score is 0.113. With CAAGCCCUCUGAAACAGUUTT against ADRA1A the figure was -1.06 (active); with GCCCAUUGGAUAUCAGUAUTT against STRADB, 0.21; with CAAAUUGCCUCGUCAAAGATT against DNTT, 0.316. On to GCCUCUCACAUCUAUGGUATT against ITIH4, for which the median seed-adjusted z-score is 0.64.

With GCAUCGACGUGAUCACCAUTT against GPR26, the median seed-adjusted z-score was -1.33 (active). With GUUUAUUUCGUACACUAAATT against KTI12 the figure was 0.0814; with GGUUCUAACUUCGAAAAAUTT against DNAJC8, -1.62 (active); with GAGUGAAGAUGAGUUGACATT against XRCC6, 0. CAGGCAUCAUAUUUUGAAATT against NUDT3: the median seed-adjusted z-score was 0.674.

Turning to GUACUGUAGAGAAAGCGUATT against ZNF606, the median seed-adjusted z-score was 0.118. The value for GCUUGAGAACUACCAGGUUTT against TAL2 was -0.395; that for GCUGAUCUAUCACAAACCATT against SERPINA2 was 0.285; that for GCAAGGUCGUCAACCGCAATT against SAPS1 was 1.16 (active). With CGUGAUCAAUAGGAAAAUUTT against CCL8 the figure was 0.436; with GAUCCACCUUAUACUCAUATT against EPS8, 0; with AGCACGAAGGCAAACCCUATT against CRIP1, -0.622. For the sequence CAACCAACCUGCAUCUAGATT against TRIM33, the median seed-adjusted z-score was 0.316.

For the sequence UCAGCUCCAUUAAUAGAAUTT against PAX8, the median seed-adjusted z-score is 0.

Regarding GCACUACGGACCAUAGUUATT against NRF1, the median seed-adjusted z-score is 0.608. Take GGAUACUCUGAUGAAGAUATT against GNAQ: the median seed-adjusted z-score was -1.23 (active).

Take GGCUAACAAUUUGUCCAGUTT against SEC22B: the median seed-adjusted z-score is -0.106. The value for GUGUAAAACUUGUCAGCGATT against WT1 was 0.236; that for GCAUCAACGCGGGAUUCCATT against TFAP4 was -0.0515; that for GAGUGGAAAUUUCACCUAUTT against IFNAR2 was -0.219.

For the origin of these results see PubChem BioAssay AID1347426 (Functional Genomics Laboratory (NCATS/FGL), 2020).
